Screening data deposited in PubChem BioAssay by National Center for Advancing Translational Sciences (NCATS).
HT1080 IDH1KD tx: toxicity to HT-1080 IDH1 knockdown cells (counter line). HT-1080 IDH1 knockdown viability, ATP luminescence, 48 h. Potency, µM (titrated, usually from 46.1 µM), usual class: cytotoxic. hit rate 2% among 360,000
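Luminescent ATP read-out (CellTiter-Glo, 10 min at room temperature) after 48 h compound exposure at 37 °C gave viability of IDH1-knockdown HT-1080 cells. Activity was normalised to DMSO and cell-free wells, then fitted as concentration-response curves.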
IL1B secr inh: inflammasome signaling inhibition, IL-1 beta readout | THP-1 LPS/ATP IL-1B secretion, AlphaLISA, 16 h; active compounds read low | activity change, % at 57.5 µM | hit rate 4.7% among 360,000; in the data active means activity change below about -50%; inconclusive means mostly about -30% to -49%
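Secreted IL-1B measured by AlphaLISA bead assay after 16 h compound exposure of THP-1 cells; compounds (final up to 57.5 uM) added 1 h before LPS (250 ng/mL) and ATP (1.25 mM) stimulation; lower signal means less secretion.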
HT1080NT lethal: kills 2HG-producing HT-1080-NT fibrosarcoma cells; HT-1080-NT fibrosarcoma viability, CellTiter-Glo ATP luminescence, 48 h; hit rate 1.6% among 360,000; AID 686970; Potency, µM (titrated, usually from 46.1 µM), hits mostly cytotoxic;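 further: NT is the 2HG producing partner of a matched IDH1 knockdown line; nearly all actives have a fitted effect of over 55% in size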
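Compounds were tested in concentration-response format on HT-1080-NT cells for 48 hours at 37 degrees C. Cell viability came from CellTiter-Glo luminescence; curves were classified by r2, response magnitude and activity.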
DT40 TDP1 CPT: growth inhibition of DT40 Tdp1-/-;hTDP1 cells with camptothecin (screen for TDP1 inhibitors) | chicken DT40 Tdp1-/-;hTDP1 cells + 20 nM CPT, ATP luminescence, 48 h | Potency, µM (titrated, usually from 46.2 µM), most hits filed as inhibitors | hit rate 12% among 420,000 | AID 686979; further: nearly all actives have a fitted effect of over 55% in size
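Chicken DT40 Tdp1-/- cells stably complemented with human TDP1 were seeded at 400 cells/well in medium containing 20 nM camptothecin, exposed to pin-transferred compounds, and grown at 37 °C for at least 48 hr. Viability was read as ATP luminescence.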
DT40 TDP1 no CPT: qHTS for Inhibitors of human tyrosyl-DNA phosphodiesterase 1 (TDP1): qHTS in cells in absence of CPT | AID 686978, 2013 | hit rate 15% among 420,000 | Potency, µM (doses to about 46.2 µM), actives largely listed as inhibitors | DT40 Tdp1-/- hTDP1 cells, no CPT, ATP luminescence, 48 h; further: nearly all actives have a fitted effect of over 55% in size
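Seeded 400 DT40-hTDP1 cells/well (vehicle DMSO, no 20 nM CPT); pinned compounds; ≥48 hr at 37 °C; CellTiter-Glo luminescence as viability measure.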
Numbers stand for hits; – = inactive; ? = inconclusive; · = no result shown; [ ] = remark or other dose. Sampled rows, rich in hits. Any-hit rate of the full collection: about 19%. Unless noted, the call rests on the fitted dose curve; in most records, active means well fitted curve in the direction sought with a large enough effect; inconclusive means small, poorly fitted or top-dose-only effect, or another doubt; inactive means no such curve, though single readings can be large; an effect the other way counts as inactive or inconclusive.

SMILES	HT1080 IDH1KD tx	IL1B secr inh	HT1080NT lethal	DT40 TDP1 CPT	DT40 TDP1 no CPT
CC(=O)Nc1ccc(S(=O)(=O)Oc2cccc(N3C(=O)C4CCCCC4C3=O)c2)cc1 (stereo not drawn)	–	–	–	?	?
C/C=C/C1=CC(=O)C[C@H](c2ccc(Cl)cc2)C1	–	-82	–	?	?
O=C(Nc1cc(Cl)ccc1-n1cncn1)c1ccc([N+](=O)[O-])s1	–	–	–	7.3µM	?
O=Nc1ccc(/C=C/c2ccnc3ccccc23)cc1	·	·	·	16µM	8.9µM
Cc1cc(Nc2cccc(Cl)c2)nc2ccc(NC(=O)c3cncc(Br)c3)cc12	·	·	·	4.6µM	5.2µM
Cc1ccc(COC(=O)c2[nH]c3c(c2C)C(=O)CC(c2ccc(N(C)C)cc2)C3)cc1 (stereo not drawn)	·	·	·	–	–
Nc1ccc(/C=C/c2ccnc3ccccc23)cc1	·	·	·	10µM	11µM
Cc1ccc(C(=O)NN2C(=O)C3C4C=CC([C@@H]3C2=O)C42CC2)cc1 (stereo partly drawn)	–	–	–	–	–
CCCn1nc(C(=O)Nc2nc(-c3ccccn3)cs2)c2ccccc2c1=O	?	–	?	7.31µM	2.31µM
CSc1nnc(CCCCCCCCc2nnc(SC)o2)o1	–	–	–	?	?
Cc1ccc(C(=O)/C=C/c2cc(Br)cc(Br)c2O)o1	?	?	?	–	29µM
CN(/N=C/c1cc(Br)cc(Br)c1O)c1cccc(C(F)(F)F)n1	?	–	?	7.3µM	16µM
CCOC(=O)c1c(-c2ccccc2)csc1NC(=O)c1nc(SCC)ncc1Cl	·	·	·	–	?
CCOc1ccc2nc(N3CCCC(C(=O)NCc4ccccc4OC)C3)sc2c1 (stereo not drawn)	·	·	·	?	23.1µM
O=S(=O)(c1ccc2[nH]c3c(c2c1)CCCC3)N1CCCCC1	–	–	–	?	23µM
COc1cccc(-c2nnn(CC(=O)N(CC(C)C)C3CCS(=O)(=O)C3)n2)c1 (stereo not drawn)	–	–	–	–	–
O=C(c1cn(-c2ccccc2)nc1-c1ccncc1)n1nnc2ccccc21	–	–	–	16.4µM	–
OCC1(Cc2cccc(Cl)c2)CCCN(Cc2cnn(-c3ccccc3)c2)C1 (stereo not drawn)	–	–	–	?	13µM
COc1cccc(C(=O)Nc2ccccc2-c2nc(-c3ccc(C)cc3)no2)c1	·	·	·	–	–
CC(/C=N/NC(=O)c1ccncc1)=C\c1ccccc1	?	–	–	–	–
COc1cccc(C2C=C(c3ccc(OC)cc3OC)Nc3nnnn32)c1 (stereo not drawn)	–	–	–	?	16.4µM
O=C(CSc1nc2ccccc2n1Cc1ccc(F)c(Cl)c1)N1CCN(c2ccc(F)cc2)CC1	·	·	·	18µM	9.2µM
Cc1ccc(NC(=O)CN(C)C(=O)c2sc3cc(Cl)ccc3c2Cl)cc1	–	–	–	–	–
CCOC(=O)C1CCCCN1S(=O)(=O)c1cc2c(cc1C)NC(=O)CO2 (stereo not drawn)	–	–	–	?	?
N#C/C(=C\c1ccc[nH]1)C(=O)Nc1ccccc1Cl	–	–	–	–	–
SMILES	HT1080 IDH1KD tx	IL1B secr inh	HT1080NT lethal	DT40 TDP1 CPT	DT40 TDP1 no CPT
O=C1NNC(c2ccccc2)=N/C1=C\c1ccco1	–	–	–	–	?
O=C(CC1C[C@H](C(=O)N2CCOCC2)[C@@]2(CCC3CCCC3)c3[nH]c4ccccc4c3CCN2C1=O)NCCN1CCOCC1 (stereo partly drawn)	–	–	–	?	?
CCC[C@H]1COCCS(=O)(=O)N1Cc1ccc(Br)cc1	·	·	·	?	11µM
Oc1ccc(-c2csc(Nc3ccccn3)n2)cc1	?	-73	?	?	?
CC1=C(C(=O)Nc2cccc(C(F)(F)F)c2)C(c2ccccc2)n2ncnc2N1 (stereo not drawn)	·	·	·	–	–
Cc1cccc(NC(=O)CCC2CCN(C(=O)C3CC=CCC3)CC2)c1 (stereo not drawn)	–	–	–	12µM	12µM
O=C(CSCC(=O)OCC(=O)c1ccc(Br)cc1)Nc1cccc2ccccc12	–	–	–	–	–
CCCc1nnc(NC(=O)CCC(=O)N2CCC(Cc3ccccc3)CC2)s1	–	–	–	26µM	21µM
CN(CC(=O)NCCc1ccc(S(N)(=O)=O)cc1)CC(=O)Nc1ccc(Cl)c(C(F)(F)F)c1	–	?	–	13µM	13µM
CCCOC(=O)/C(=C\c1ccc([N+](=O)[O-])o1)NC(=O)c1ccccc1	–	–	–	16µM	21µM
COC(=O)c1cc(=O)n(Cc2ccc3c(c2)OCO3)c(=Nc2ccccc2)s1	?	–	?	–	?
COC(=O)Nc1nc2ccc(SC(C)C)cc2[nH]1	1.3µM	–	?	0.82µM	3.3µM
O=C(NNC(=S)NC1CCCCC1)c1ccc2c(c1)OCO2	–	–	–	?	18µM
Cc1ccnc2nc(C(=O)OCC(=O)N(Cc3ccccc3)C(C)(C)C)nn12	–	–	–	?	?
Cc1cc(=O)[nH]c(SCC(=O)Nc2ccccc2[N+](=O)[O-])n1	–	–	–	–	–
COC(=O)c1cc(OC)c(OC)cc1NC(=O)c1ccc2c(c1)CCN2S(C)(=O)=O	·	·	·	–	–
CC(=O)NC(NC(=S)N1CCCCCC1)C(Cl)(Cl)Cl (stereo not drawn)	–	–	–	–	–
CCc1ccc(NC(=O)CSc2nc3ncccc3[nH]2)cc1	·	·	·	?	13µM
COc1ccc(C(=O)Cn2c(C(=O)/C=C/c3ccccc3)nc3ccccc32)cc1	?	–	?	15µM	23µM
O=C(Nc1ccccc1)c1ccc(=O)n(Cc2cccc(Cl)c2)c1	–	–	–	–	–
CC(=O)Nc1cccc(-c2csc(Nc3ccc(C)cn3)n2)c1	?	-100	?	–	?
Cc1ccccc1Nc1scc(-c2ccc(Cl)cc2)[n+]1-c1ccccc1C	–	–	–	18µM	23µM
COc1ccccc1-c1nn2c(=O)cc(CN3CCN(C(=O)/C=C/c4ccccc4)CC3)nc2s1	·	·	·	?	23µM
O=C(c1ccc(F)cc1)C1CCN(C(=O)c2ccccc2F)CC1	–	–	–	–	?
O=C(N/N=C\c1ccc(Sc2ccccn2)o1)c1cccc(Br)c1	–	?	–	–	–
Cc1ccc(Cn2cc(C(=O)c3ccc4c(c3)OCO4)c(=O)c3cc(C)ccc32)cc1	·	·	·	?	23.1µM
CCN(CC)S(=O)(=O)c1cc(NC(=O)CN2CCN(c3ccccn3)CC2)ccc1C	–	–	–	13µM	23µM
O=C(COC(=O)CNC(=O)c1ccccc1F)NC1CC1	–	–	–	–	–
COc1ccc(-c2c(NC(=O)c3ccco3)n(C)c3ccccc3c2=O)cc1	–	–	–	–	–
O=C(Oc1cccc2cccnc12)c1ccc(N2C(=O)C3C4CCC(C4)C3C2=O)cc1 (stereo not drawn)	13µM	-95.3	16.4µM	0.517µM	1.03µM
